Assay results: ChEMBL document CHEMBL3988442, “University of Dundee, Small-Polar-MMV Screening Library” (2021)
The whole screen tested about 69,000 compounds, of which about 950 (1.4%) showed an effect of 50% or more. Many of the other results were omitted from the sample, so strong results are more common in it than they were.

These compounds were tested on Mycobacterium tuberculosis (assay: Cornell M. t heat shock assay; further: in the data most compounds retested in dose-response had high values).
Assay type: functional, organism-based
Parameters: dose or concentration left out as unconfirmed

| Structure (SMILES) | Percent Effect |
| --- | --- |
| O=C(Nc1cc(Cl)ccn1)c1nc(N2CCCC2)ncc1Cl | 5.327% |
| CN(C)S(=O)(=O)N1C[C@H]2C[C@H](C(=O)Nc3ccccc3)[C@@H](C1)O2 | 3.45% |
| CN(C)C(=O)c1ccc2c(c1)N(C)C(CC(=O)NCc1ccno1)CO2 (centres undefined) | 79.27% |
| Cl.NC(=O)C1CN(c2ccc(F)cc2)CCN1 (centres undefined) | 7.399% |
| COCCN1CCOCC12CCN(C(=O)c1ccoc1)CC2.O=C(O)C(F)(F)F | -24.79% |
| CS(=O)(=O)NCc1cc(=O)n2c(n1)CN(CC1CC1)CCC2.O=C(O)C(F)(F)F | 5.307% |
| CCS(=O)(=O)CCNc1nc(C2CCCC2)nc2c1cnn2C | -23.34% |
| CCN(CC)c1ccc2ccc(C(=O)O)cn12 | 4.754% |
| CNC(=O)c1ccc(Cn2ccnc2S(C)(=O)=O)cc1 | 3.305% |
| CCS(=O)(=O)N1CC(=O)N(CCCc2ccccc2)CC(O)C1 (centres undefined) | -6.774% |
| COc1ccc(-c2nnc(SC(C)C(=O)NCC(C)C)[nH]2)c(OC)c1 (centres undefined) | 21.58% |
| COc1ccc(F)c(CN2CCC(c3cc(O)nc(C)n3)C2)c1.O=C(O)CC(O)(CC(=O)O)C(=O)O (centres undefined) | -13.93% |
| CC(=O)N1CCC(c2nccnc2Nc2cnccn2)CC1 | 19.92% |
| CC(C)CC(NCc1cccs1)c1ccccn1 (centres undefined) | 99.48% |
| COC(=O)Cn1c(=O)nc2n1C(=O)N(c1ccc(C)cc1)C2 | 3.714% |
| CCCn1cnnc1CNC(=O)C1COc2cc(OC)ccc2C1 (centres undefined) | -11.02% |
| CSc1ccc(CN(CCO)Cc2nccn2C)cc1 | -17.8% |
| Cc1ccsc1C(=O)N1CC[C@@H](N(C)C)[C@@H]1Cc1cnn(C)c1.O=C(O)C(F)(F)F | -5.648% |
| CCCNC(=O)CCNc1cncc(-n2nc(C)cc2C)n1 | -16.72% |
| Cc1cnc(CN(C)C2CCN(CC(=O)N(C)c3nccs3)C2)o1 (centres undefined) | 15.65% |
| FC(F)(F)c1ccc2nc([C@H]3CCN(C4CCOCC4)C3)[nH]c2c1 | 5.789% |
| CCCn1cc(-c2cc(-c3cnc(OC)nc3)c(C#N)c(N)n2)c(C)n1 | 100.5% |
| Cl.O=C(c1cccc(F)c1)N1CCCC1c1ncc2c(n1)CCNC2 (centres undefined) | -29.7% |
| CC1(C)CN(Cc2c[nH]c(CC3CCCC3)n2)CC[C@]1(C)O | 10.2% |

| Structure (SMILES) | Percent Effect |
| --- | --- |
| CCN1CCC2(CC1)CC(NC(=O)c1csnn1)c1ccccc1O2.O=C(O)C(F)(F)F (centres undefined) | 54.1% |
| O=C(NC1CC1)c1ccc2ccc(N3CCN(CC4CC4)CC3)n2c1 | 38.85% |
| FC1(F)CCN(Cc2ccccn2)CC12CCN(c1cccnc1)C2.O=C(O)C(F)(F)F.O=C(O)C(F)(F)F.O=C(O)C(F)(F)F (centres undefined) | -10.62% |
| Cl.NCCc1cc(N2CCOCC2)nc(NC2CC2)n1 | -1.001% |
| CC(C)(C)c1cn2c(n1)C(CNCc1cnn3ccccc13)CCC2 (centres undefined) | 15.66% |
| CCNc1ncc(CN(CCN(C)C)Cc2ccc(C)s2)cn1 | 2.161% |
| CC[C@@H]1N(Cc2nccs2)CCC[C@]12CCC(=O)N2C.O=C(O)C(F)(F)F | -9.457% |
| O=C(NC(Cc1ccsc1)c1nccs1)C1CC1 (centres undefined) | -16.41% |
| O=C(c1c[nH]c(=O)c(Cl)c1)N1C[C@@H]2CC[C@H](C1)N(CC1CCC1)C2 | -23.49% |
| O=C(O)C(F)(F)F.O=C(c1cccnc1)N1C[C@H]2CN(Cc3cccc(F)c3)C(=O)[C@H]2C1 | -29.23% |
| CCc1cn[nH]c1C1CCN(c2cc(C)c3ccc(OC)cc3n2)CC1 | -17.8% |
| CC(Cn1cccn1)NCc1csc(-c2ccsc2)n1 (centres undefined) | 22.32% |
| COc1c(CNC2CCSc3ccc(F)cc32)c(C)nn1C.Cl (centres undefined) | 15.14% |
| COc1ccccc1NC(=O)N1CCCC1c1ccco1 (centres undefined) | 40.09% |
| Cn1c(CCN2CCN(c3ccc(O)cc3)CC2)nc2ccccc21 | -8.24% |
| Cc1ccc(C(=O)N2[C@@H]3CC[C@H]2CN(C)C(=O)C3)c(=O)[nH]1 | -6.73% |
| CC(=O)N1N=C(c2ccccc2)OC1C(=O)NCCC1=CCCCC1 (centres undefined) | -12.6% |
| COCCC(=O)Nc1ccnn1-c1ccccc1 | -7.442% |
| CCCOC1CCCN(c2nc(COC)nc3c2cnn3C)C1 (centres undefined) | 67.42% |
| O=C(NCc1ccco1)[C@H]1COC[C@H]2CN(Cc3ccccn3)C[C@H]21.O=C(O)C(F)(F)F.O=C(O)C(F)(F)F | -5.073% |
| O=C(O)C(F)(F)F.O=C(c1ccno1)N1CCO[C@@H]2CC(COCc3ccccn3)C[C@H]21 (some centres undefined) | 1.135% |
| Cc1nn(C)cc1CN1CCc2c(nc(-c3ccccn3)[nH]c2=O)C1 | 2.88% |
| CCCn1ncc(-c2ccnc(NC3CCSC3)n2)c1C (centres undefined) | -0.2299% |
| c1sc(C2CCCCC2)nc1CN1CCn2c(nnc2C2CC2)C1 | 7.076% |

| Structure (SMILES) | Percent Effect |
| --- | --- |
| Cl.Clc1ccc(-c2ccc(C3CNCCO3)nc2)cc1 (centres undefined) | 2.375% |
| O=C(NC1CCCC1)c1nc2c(o1)CN(C(=O)CO)C2 | 10.14% |
| CCc1[nH]c2c(CNc3cnccn3)cc(F)cc2c1C | 27.04% |
| Cc1noc(C)c1C(=O)N1C[C@@H]2COC[C@]2(COc2ccccn2)C1.O=C(O)C(F)(F)F | -29.95% |
| NC1(c2nc(-c3cccs3)cc(=O)[nH]2)CCCC1 | -25.86% |
| c1ccc(-c2nc(CN3CCOC(Cn4cccn4)C3)no2)cc1 (centres undefined) | 2.98% |
| CC(c1cccc(Cl)c1)N(C)CCS(=O)(=O)CCC(N)=O (centres undefined) | 31.14% |
| Cn1ccnc1C(NCc1ccc(Br)cc1)c1ccccc1 (centres undefined) | 112.1% |
| Cc1ncc(CN(C)Cc2nc3cc(Cl)ccc3n2C)s1 | 61.31% |
| Cc1nc2ccccc2nc1CN1CCCC1Cn1cncn1 (centres undefined) | 3.442% |
| Cc1cnn(CCNCc2csc(-c3ccc(C)o3)n2)c1 | 64.15% |
| CS(=O)(=O)N1CC(=O)N(CCCc2ccccc2)CC(O)C1 (centres undefined) | -9.009% |
| CCc1cc(C(=O)N2CCCC(Cc3ccc(NC)nn3)C2)on1 (centres undefined) | -39.14% |
| CCn1cc2c(n1)CN(CC1CC1)CC2COCC1CC1.O=C(O)C(F)(F)F (centres undefined) | 0.92% |
| CCc1cnc(CN(C(C)=O)C2CCN(CCc3ccccn3)C2)o1 (centres undefined) | -12.32% |
| O=C(O)C(F)(F)F.c1cnc(N2CCC3(CCCN(Cc4ccncc4)C3)CC2)nc1 | -2.214% |
| CN(Cc1cn2c(n1)CN(CC1CC1)CC2)Cc1ccco1.O=C(O)C(F)(F)F.O=C(O)C(F)(F)F | 9.036% |
| c1ccc(CO[C@@H]2CN(Cc3ccoc3)[C@@H]3COC[C@@H]32)nc1 | 52.89% |
| CC(=O)N1CCCC1c1cccc(Cc2ccccc2F)n1 (centres undefined) | -21.24% |
| CCOCC1CN(Cc2cccnc2)Cc2nn(C)cc21.O=C(O)C(F)(F)F.O=C(O)C(F)(F)F (centres undefined) | -34.52% |
| Cn1ncc2c1NC(=O)CC2c1ccc(Cl)cc1Cl (centres undefined) | 51.94% |
| CCc1noc(CN2CCN(C(=O)c3ccccn3)CC2)n1 | 7.072% |
| O=C(O)C(F)(F)F.O=C1Nc2ccccc2C12CCN(c1nccs1)CC2 | -0.7259% |
| c1csc(-c2nc(CNCCn3cccn3)cs2)c1 | 10.7% |

| Structure (SMILES) | Percent Effect |
| --- | --- |
| c1cnnc(N2CCCC2CNCc2nc(C3CC3)no2)c1 (centres undefined) | 52.74% |
| NC(=O)N1CC[C@H]2CO[C@H](CNC(=O)c3ccnnc3)[C@H]2C1 | -0.7451% |
| CC(C)NC(=O)CN1CCC(c2cccc(F)c2)C1 (centres undefined) | -24.09% |
| COc1cc(C(=O)NS(=O)(=O)c2cc(Cl)sc2Cl)ccc1OC(F)F | -14.59% |
| COc1cc(N2CC[C@@H](O)[C@@H]2Cc2cccnc2)ncn1.O=C(O)C(F)(F)F | 0.6687% |
| CC(C)C[C@H](N)c1nnc(SCC(N)=O)o1.Cl | -14.25% |
| CCSCCNc1nc(-c2ccccn2)nc2c1c(C)nn2C | 102% |
| Cc1ccc(C2(CN3CCN(Cc4cn(C)nc4C)CC3)CC2)cc1.Cl | 5.814% |
| Cc1[nH]nc2ncc(C(=O)N3CCN(CC(C)O)CC3)cc12.Cl (centres undefined) | -10.49% |
| O=C(O)C(F)(F)F.O=C(O)C(F)(F)F.O=C(O)C(F)(F)F.O=C1CO[C@@H]2CN(Cc3ccncc3)C[C@H]2N1Cc1ccncc1 | -33.4% |
| COc1cccc(-c2cc(NCc3nccn3C)n(C)n2)c1 | 1.129% |
| Br.Cc1ccc(C(=O)CN(C2=NCCCCC2)c2ccccc2)cc1 | 26.5% |
| CC(C)=CCN1C(=O)[C@H]2CC[C@@H]1CN(c1ncccn1)C2 | -39.45% |
| Cc1ccc(C(=O)N2CCc3ccc(=O)n(CCN(C)C)c3CC2)o1.O=C(O)C(F)(F)F | -16.57% |
| Cc1cccc(CNC(Cc2ccsc2)c2nccs2)n1 (centres undefined) | 101.9% |
| COc1ccccc1[C@@H]1CN(Cc2cc(C(C)(C)C)[nH]n2)C[C@H]1C(=O)O | 79.87% |
| CC(C)C[C@H](N)COc1cccc(F)c1Oc1ccc(Cl)cc1 | 105.7% |
| Cc1cccc(-c2ccc(C(=O)N3CCSCC3)c(=O)[nH]2)c1 | 96.07% |
| O=S(=O)(NCCNc1ccc(-n2cccn2)nn1)c1ccccc1 | 101.1% |
| Fc1cnc(N2CCCC3(CN(Cc4ccncc4)CCO3)C2)nc1.O=C(O)C(F)(F)F.O=C(O)C(F)(F)F (centres undefined) | 10.78% |
| CS(=O)(=O)N1CC[C@H]2OCC[C@@]2(C(=O)NCc2ccccn2)C1.O=C(O)C(F)(F)F | 65.18% |
| CSc1ncccc1C(=O)Nc1ccc(Cn2ccccc2=O)cc1 | 5.912% |
